PubChem BioAssay AID1159580 (chemical genetic matrix, 2015)
About 2,000 (36%) of roughly 5,500 compounds were called active. Inconclusive results (about 18%) are left out. No stated cut-off is given here; in the data, active means normalized growth mostly below about 0.91 (no sharp cut-off); inconclusive means no clear call, values can overlap the other calls; inactive means mostly above about 0.92. This is one part of the list.

Test: chemical genetic growth profiling, strain panel (AID 1159580);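 further: tested at 20 µM; growth read once vehicle control cultures reached saturation at 30 °C; 1 = growth at the plate median or of vehicle wells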
Details: S. cerevisiae deletion strains, growth OD

Measured: normalized growth

COc1cc2c(cc1OC)-c1c(oc3c4c(ccc3c1=O)OC(C(C)C)C4)CO2 (stereo unspecified)
inactive: locus YAL013W, strain DEP1, stronger effect = lower value 1.01 | locus YBR021W, strain FUR4, stronger effect = lower value 1.06 | locus YBR229C, strain ROT2, stronger effect = lower value 1.01 | locus YCL029C, strain bik1, stronger effect = lower value 0.99 | locus YDL035C, strain GPR1, stronger effect = lower value 1.05 | locus YDL074C, strain BRE1, stronger effect = lower value 1.06 | locus YDL101C, strain DUN1, stronger effect = lower value 0.981 | locus YDL134C, strain PPH21, stronger effect = lower value 0.983 | locus YDL185W, strain tfp1, stronger effect = lower value 0.942 | locus YDL192W, strain arf1, stronger effect = lower value 1.01 | locus YDR101C, strain arx1, stronger effect = lower value 1.04 | locus YDR162C, strain NBP2, stronger effect = lower value 0.978 | locus YDR318W, strain mcm21, stronger effect = lower value 0.973 | locus YDR388W, stronger effect = lower value 0.982 | locus YDR502C, strain sam2, stronger effect = lower value 0.978 | locus YER110C, stronger effect = lower value 0.989 | locus YER155C, strain BEM2, stronger effect = lower value 0.997 | locus YER167W, strain BCK2, stronger effect = lower value 1.01 | locus YGL078C, strain dbp3, stronger effect = lower value 0.938 | locus YGL086W, strain mad1, stronger effect = lower value 0.983 | locus YGL248W, strain PDE1, stronger effect = lower value 0.988 | locus YGR078C, strain PAC10, stronger effect = lower value 0.982 | locus YGR135W, strain pre9, stronger effect = lower value 0.923 | locus YGR252W, strain gcn5, stronger effect = lower value 1.03 | locus YHR079C, strain IRE1 (second series), stronger effect = lower value 0.969 | locus YHR094C, strain hxt1, stronger effect = lower value 0.979 | locus YHR129C, strain ARP1, stronger effect = lower value 1 | locus YHR200W, strain rpn10, stronger effect = lower value 0.985 | locus YIL066C, strain RNR3, stronger effect = lower value 1.03 | locus YIL073C, strain SPO22, stronger effect = lower value 0.942 | locus YIL125W, strain kgd1, stronger effect = lower value 0.984 | locus YIR030C, strain dcg1, stronger effect = lower value 0.968 | locus YJL095W, strain BCK1, stronger effect = lower value 0.965 | locus YJL134W, strain LCB3, stronger effect = lower value 1 | locus YJL168C, strain set2, stronger effect = lower value 0.979 | locus YJL187C, strain SWE1 (second series), stronger effect = lower value 0.974 | locus YJR075W, strain HOC1, stronger effect = lower value 0.971 | locus YKL009W, strain mrt4, stronger effect = lower value 1.02 | locus YKL068W, stronger effect = lower value 0.98 | locus YKL085W, strain MDH1 (second series), stronger effect = lower value 0.973 | locus YKL085W, strain MDH1, stronger effect = lower value 0.973 | locus YKL190W, strain CNB1, stronger effect = lower value 0.992 | locus YKR001C, strain vps1, stronger effect = lower value 1.01 | locus YLR039C, strain RIC1, stronger effect = lower value 0.998 | locus YLR058C, strain SHM2, stronger effect = lower value 1 | locus YLR102C, strain apc9, stronger effect = lower value 0.988 | locus YLR268W, strain sec22, stronger effect = lower value 1.04 | locus YLR330W, strain CHS5, stronger effect = lower value 0.998 | locus YLR342W, strain FKS1 (second series), stronger effect = lower value 1.1 | locus YLR371W, strain rom2, stronger effect = lower value 0.982 | locus YLR418C, strain cdc73, stronger effect = lower value 0.981 | locus YML016C, strain PPZ1, stronger effect = lower value 0.989 | locus YML032C, strain rad52, stronger effect = lower value 1.01 | locus YML124C, strain tub3, stronger effect = lower value 0.971 | locus YMR078C, strain ctf18, stronger effect = lower value 0.962 | locus YMR223W, strain ubp8, stronger effect = lower value 0.979 | locus YMR263W, strain SAP30, stronger effect = lower value 0.984 | locus YMR307W, strain GAS1, stronger effect = lower value 1.15 | locus YNL067W, strain RPL9B, stronger effect = lower value 0.964 | locus YNL153C, strain GIM3, stronger effect = lower value 0.963 | locus YNL233W, strain BNI4, stronger effect = lower value 0.984 | locus YNL250W, strain rad50, stronger effect = lower value 0.93 | locus YNL271C, strain bni1, stronger effect = lower value 0.958 | locus YNL298W, strain CLA4, stronger effect = lower value 0.979 | locus YNL307C, strain MCK1, stronger effect = lower value 0.985 | locus YNR052C, strain pop2, stronger effect = lower value 0.962 | locus YOL006C, strain TOP1, stronger effect = lower value 1.17 | locus YOL012C, strain htz1 0.827 | locus YOL147C, strain pex11, stronger effect = lower value 0.973 | locus YOR061W, strain CKA2, stronger effect = lower value 1.02 | locus YOR069W, strain VPS5, stronger effect = lower value 0.996 | locus YOR136W, strain idh2, stronger effect = lower value 0.965 | locus YOR144C, strain elg1, stronger effect = lower value 1 | locus YOR184W, strain ser1, stronger effect = lower value 1.08 | locus YOR316C, strain cot1, stronger effect = lower value 0.97 | locus YPL241C, strain CIN2, stronger effect = lower value 0.986 | locus YPR119W, strain clb2, stronger effect = lower value 0.966 | locus YPR141C, strain kar3, stronger effect = lower value 0.954 | locus YPR163C, strain tif3, stronger effect = lower value 0.988 | locus YPR167C, strain met16, stronger effect = lower value 0.973 | strain wtn01, stronger effect = lower value 1.03
